In the library only some 3.9% were active in any assay of this set; here they are far more common.
HepG2 viability: qHTS for Inhibitors of TGF-b: Cytotox Counterscreen; Potency, µM (series often up to 46.1 µM), actives largely listed as cytotoxic; HepG2 CAGA-GFP viability, ATP luminescence, 18 h; 410,000 tested, 0.76% active
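CellTiter-Glo luminescence gave cytotoxicity after 18 hours at 37 degrees C. The cells were HepG2 CAGA-GFP in 1% FBS DMEM, stimulated with 500 pg/mL TGF-beta after compound addition. %Activity was normalised to no-cell wells (complete cell-killing) and DMSO (no toxicity), and curves were fitted and classified.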
TGFb SMAD3 inh: qHTS for Inhibitors of TGF-b; HepG2 CAGA-GFP TGF-b/SMAD3 reporter, GFP fluorescence, 18 h; TGF-beta stimulated, 500 pg/mL final; Potency, µM (doses to about 46.1 µM), actives largely listed as inhibitors; 410,000 tested, 1.2% active; AID 588855, 2011; note: nearly all actives have a fitted effect of over 65% in size
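First, reporter cells (HEPG2 CAGA-GFP) rested 2 h at 37 degrees C. Next, compounds were pinned in and TGF-beta added to 500 pg/mL final. After 18 h, GFP was imaged per cell and summed per well.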
ATXN viability: Viability Counterscreen for Primary qHTS for Inhibitors of ATXN expression; S2 cells (HEK-293 line with an ATXN2-luciferase reporter) viability, CellTiter-Fluor protease fluorescence, 24 h; Potency, µM (titrated, usually from 56.7 µM), most hits filed as cytotoxic; 400,000 tested, 0.49% active; AID 651635, 2014; note: nearly all actives have a fitted effect of over 40% in size
HT1080 IDH1KD tx: qHTS for induction of synthetic lethality in tumor cells producing 2HG: qHTS for the HT-1080-IDH1KD cell line. HT-1080 IDH1 knockdown viability, ATP luminescence, 48 h. Potency, µM (series often up to 46.1 µM), hits mostly cytotoxic. 360,000 tested, 2% active. AID 686971, 2013
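IDH1KD HT-1080 cells, 750/well, RPMI + 5% FBS; compound pinned after 2 h settling; 48 h, 37 °C; CellTiter-Glo luminescence; % activity normalised to DMSO and no-cell wells; curves fitted, classed by r2 and efficacy.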
ATXN2 expr inh: Primary qHTS for Inhibitors of ATXN expression. 360,000 tested, 0.72% active. AID 1745845, 2022. HEK-293 ATXN2-luciferase reporter, luminescence, 24 h. Potency, µM (series often up to 57 µM), actives largely listed as inhibitors; note: nearly all actives have a fitted effect of over 55% in size
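qHTS (up to 57 uM final) was run with 24 h compound exposure of reporter cells at 37 °C. Each well was multiplexed: SteadyGlo luminescence measured ATXN2-luciferase expression after a fluorogenic Gly-Phe-AFC viability readout (25 uM final).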
HT1080-NT tox: qHTS for induction of synthetic lethality in tumor cells producing 2HG: qHTS for the HT-1080-NT fibrosarcoma cell line | HT-1080-NT fibrosarcoma viability, CellTiter-Glo ATP luminescence, 48 h | Potency, µM (series often up to 46.1 µM), actives largely listed as cytotoxic | 360,000 tested, 1.6% active;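 note: NT is the 2HG producing partner of a matched IDH1 knockdown line; nearly all actives have a fitted effect of over 55% in size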
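Read-out is CellTiter-Glo luminescence after 10 minutes at room temperature, following 48 hours' compound treatment of HT-1080-NT cells (750 cells/well, RPMI, 5% FBS, 37 degrees C).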
Hits are given with their value; i = inactive; ? = inconclusive; nt = no result given; ! = not confirmed by another sample; [ ] = remark or other dose. Calls come from the whole dose curve; as a rule, active = well fitted curve in the direction sought with a large enough effect; inconclusive = small, poorly fitted or top-dose-only effect, or another doubt; inactive = no such curve, though single readings can be large; an effect the other way counts as inactive or inconclusive.

SMILES	HepG2 viability	TGFb SMAD3 inh	ATXN viability	HT1080 IDH1KD tx	ATXN2 expr inh	HT1080-NT tox
Cc1cc(C(=O)Nc2ccccc2-c2nc(CNC(=O)c3cscn3)c(C)o2)c(C)o1	nt	nt	i	nt	nt	nt
CCOc1ccc2nc3cc(N)ccc3c(N)c2c1	nt	nt	?	nt	12.6µM	nt
CCC/C=C/c1ccc(CN2C(C)C(=O)N(Cc3cn(Cc4ccco4)nn3)CCS2(=O)=O)cc1 (stereo unspecified)	i	22.4µM	?	i	i	i
CN1C2=CC=CC=CC2=[N+](C)C12C([N+](=O)[O-])=CC(=[N+]([O-])[O-])C=C2[N+](=O)[O-] (stereo unspecified)	i	?	i	2.1µM	i	?
COc1ccc(/C=C2\C(=O)NC(=O)c3ccccc32)cc1OC	i	i	i	i	i	i
CCOCCCNC(=O)/C(C#N)=C/c1ccc([N+](=O)[O-])o1	i	i	18.9µM	7.31µM	?	?
CCOc1ccc(C(=O)Nc2nnc(S(=O)(=O)N(CC)c3ccccc3C)s2)cc1	i	i	nt	nt	nt	nt
Cc1ccc(NC(=O)c2ncn(CCCN[C@H](C)c3cccc4ccccc34)n2)cc1C	i	?	22µM	?	?	?
CCN(CC)c1ccc(NC(=O)c2ccc3c(c2)OCO3)cc1	i	i	?	20.6µM	i	?
COc1ccc(/C(=N/Nc2ncnc3ccccc23)C(=O)O)cc1	i	?	i	23µM	i	23µM
CCOC(=O)c1ccc(OCC2c3cc(OC)c(OC)cc3CCN2C(=O)Cc2ccc(OC)c(OC)c2)cc1 (stereo unspecified)	i	i	i	nt	i	nt
CCOC(=O)C1CCN(C(=O)CCNC(=O)c2ccccc2OC)CC1	i	i	i	i	i	i
Cn1cnc([N+](=O)[O-])c1Sc1nc2ccccc2[nH]1	i	i	?	18µM	?	?
CCOC(=O)N1CCc2c(sc(NCc3ccc(N(C)C)cc3)c2C(=O)Nc2ccc(OC)cc2)C1	i	?	nt	nt	nt	nt
COc1cccc(S(=O)(=O)NCc2ccc(C(=O)Nc3cccc(Cl)c3)cc2)c1	i	i	?	i[9.24 µM]	16µM	?
CCOc1ccc(/C=C/C(O)=C2/C(=O)N(C)C3(C)CC2c2ccccc2O3)cc1OC (stereo unspecified)	i	i	i	3.7µM	?	?
O=C(NCC1(N2CCOCC2)CCCCCC1)c1cnn(-c2nccc(-c3ccco3)n2)c1C1CC1	nt	nt	i	nt	nt	nt
COc1cccc(N2CCN(C(=O)c3ccc(CS(=O)c4ccccc4Cl)o3)CC2)c1 (stereo unspecified)	i	11µM	i	0.0082µM	i	?
CCOC(=O)C1CCN(c2c(C(=O)c3ccc(OCC)cc3)cnc3ccc(OC)cc23)CC1	i	8.9µM	?	nt	?	nt
COc1ccc(-c2nnc(C3CCN(S(=O)(=O)c4cccc(Cl)c4)CC3)o2)cc1	i	?	11µM	nt	18µM	nt
CCOC(=O)c1cccc(NC(=O)CSc2ncc3c(n2)-c2ccc(Cl)cc2N(Cc2ccccc2)S3(=O)=O)c1	i	i	i	nt	i	nt
COCCCn1c(-c2ccc(S(=O)(=O)N3CCOCC3)cc2)csc1=Nc1ccccc1	i	i	?	i	32µM	i
COc1cc(OC)c(NC(=O)C(C)n2c(=O)cc(-c3ccccc3)c3c(C)nn(C)c32)cc1Cl (stereo unspecified)	i	i	i	nt	i	nt
CNC(C)[C@@H]1CC[C@@H](N)[C@@H](O[C@H]2[C@H](O)[C@@H](O[C@H]3OC[C@](C)(O)[C@H](NC)[C@H]3O)[C@H](N)C[C@@H]2N)O1 (stereo partly specified)	nt	nt	i	nt	nt	nt
Cc1ccc(N(CCC#N)C(=O)CCl)cc1C	11.2µM	?	nt	13µM	?	9.2µM
SMILES	HepG2 viability	TGFb SMAD3 inh	ATXN viability	HT1080 IDH1KD tx	ATXN2 expr inh	HT1080-NT tox
O=c1c2ccccc2nc(/C=C/c2ccc([N+](=O)[O-])cc2)n1CCCO	i	i	i	i	i	i
S=C(Nc1ccc(Cl)c(Cl)c1)NC1CCN(Cc2ccccc2)CC1	11.2µM	?	nt	23.1µM	?	25.9µM
CCOc1ccc(-c2cccc(NS(=O)(=O)c3c(C)cc(C)cc3C)c2)nn1	i	20µM	?	nt	?	nt
C/C=C1\COC(C(=O)NC)(C(F)(F)F)C=C1C=C1CCCCC1 (stereo unspecified)	i	16µM	nt	nt	nt	nt
Oc1ccc(NCc2ccccc2OCc2ccccc2F)cc1	11.2µM!	10µM!	?	i	?	?
CCN1CCc2c(sc(NC(=O)c3ccc(S(=O)(=O)N(CC)c4ccccc4)cc3)c2C(N)=O)C1	i	i	i	5.8µM	i	18µM
CCC(=O)NC(c1ccco1)c1cc(Br)c2cccnc2c1O (stereo unspecified)	i	3.98µM	?	nt	5.01µM	nt
COc1ccc(CC(N)c2csc(NC(=O)c3ccccc3)n2)cc1 (stereo unspecified)	i	i	?	i	i	i
Cc1c(C(=O)N2CCCCC2)sc2ncnc(NCCc3ccccn3)c12	nt	nt	i	nt	nt	nt
C/C=C(/CC[C@@H](C)[C@H]1CC[C@H]2C3=CC[C@H]4[C@H](C)[C@@H](O)CC[C@]4(C)[C@H]3CC[C@]12C)C(C)C	nt	nt	i	nt	nt	nt
CC(=O)c1cccc(NC(=O)c2cccc3c(-c4cccc(C(N)=O)c4)coc23)c1	i	i	?	i	32µM	?
O=[N+]([O-])c1ccc(NNC(=S)Nc2ccccc2)cc1	i	?	?	?	i	20µM
Cc1ccc(C)c(OCC(O)CN2CCc3ccccc3C2)c1C (stereo unspecified)	i	?	?	9.2µM	?	?
CC(C)C[C@H]1CN([C@@H](Cc2ccc(O)cc2)CN2CCCC2CN2C(=S)NC[C@@H]2Cc2ccccc2)C(=S)N1CC1CCCCC1 (stereo partly specified)	nt	nt	?	i	i	i
CCCc1nc2c(C)cc(Br)cn2c1Cc1ccccc1C(F)(F)F	10µM	?	?	?	?	?
Nc1ccc(C23CC4CC(CC(CO)(C4)C2)C3)cc1	i	i	i	i	i	i
Cn1cc(CN2CCC(C(=O)Nc3cccc(-c4cccc(F)c4)c3)CC2)cn1	i	11.2µM	i	23.1µM	i	20.6µM
COc1cccc2c1C(=O)c1c(O)c3c(c(O)c1C2=O)C[C@@](O)(C(=O)CO)C[C@H]3O[C@H]1C[C@H](N)[C@H](O)[C@H](C)O1	nt	nt	nt	nt	0.27µM	nt
COc1ccc(N2C(=O)c3ccccc3NC2c2ccc(OC)c(COc3ccc(NC(C)=O)cc3)c2)cc1 (stereo unspecified)	i	i	nt	nt	nt	nt
COCC1CCCN(Cc2ccc3c(c2)CN(C(=O)c2cnn(C(C)C)c2)CCO3)C1 (stereo unspecified)	nt	nt	i	nt	nt	nt
COc1ccc(C[C@H]2CN3C(=NC[C@@H]3Cc3ccccc3)N2CCNC(=O)CCC2CCCCC2)cc1	i	?	22µM	?	?	?
CCOc1ccc(CNC(=O)C2CCN(c3nc4ccccc4nc3C(F)(F)F)CC2)cc1OC	i	i	i	nt	i	nt
CCC(=O)Oc1c(Sc2ccc(Cl)cc2)c(C)nn1-c1ccccc1	i	?	nt	nt	nt	nt

High-throughput results deposited in PubChem by National Center for Advancing Translational Sciences (NCATS).
